# FBPA coupling cs: inhibits coupling enzyme system, counter-screen for aldolase hits; coupling enzyme system counterscreen, AmpLite Red fluorescence; activity change, negative = inhibition, % at 58.2 µM, hits read low; hit rate 0.67% among 290,000; AID 2472; in the data active means activity change below about -30%
#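 Counterscreen of the coupled detection system alone, without aldolase: glyceraldehyde-3-phosphate coupling enzymes plus AmpLite Red readout. Compounds at 57.5 uM final, 10 min RT preincubation, 20 min RT reaction, fluorescence 525/598 nm.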
# Tau fluor cs: counter-screen for tau fibril formation inhibitors. tau K18 P301L Alexa594 fluorescence, heparin fibrillization. Potency, µM (doses to about 57.7 µM). hit rate 0.93% among 280,000; further: nearly all actives have a fitted effect of over 55% in size
#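 Human tau K18 P301L (15 uM unlabeled, 0.24 uM Alexa 594-labeled) in 100 mM sodium acetate pH 7 with 20 uM heparin, 6 hr at 37 C. ThT 30 uM added, 1 hr ambient; Alexa 594 FP and total fluorescence read at 555/632 nm.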
# Tau fibril ThT: blocks human tau fibril formation measured by thioflavin T; P10636; recombinant tau K18 P301L (four-repeat tau fragment), heparin-induced fibrillization, ThT fluorescence; Potency, µM (titrated, usually from 57.4 µM), hits mostly inhibitors; hit rate 2.1% among 270,000; AID 1460; further: nearly all actives have a fitted effect of over 55% in size
# Target sequence (P10636 561-689 P618L limits assumed): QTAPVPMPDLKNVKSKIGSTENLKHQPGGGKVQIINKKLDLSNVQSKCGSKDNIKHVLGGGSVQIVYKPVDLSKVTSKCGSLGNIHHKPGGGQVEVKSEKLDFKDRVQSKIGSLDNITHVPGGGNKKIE
#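 K18 P301L tau (15 uM + 0.24 uM Alexa 594-tagged), heparin 20 uM, NaOAc pH 7, 6 h 37 C; ThT 30 uM, 1 h RT, ex 450/em 510 nm.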
# Sfp PPTase inh: blocks B. subtilis Sfp PPTase activity. Q9F4F7. Biochemical Sfp PPTase activity, qHTS. Potency, µM, actives largely listed as inhibitors. hit rate 3.5% among 310,000. AID 1490;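 further: the enzyme is Sfp with the accession as filed and its product quenches rhodamine fluorescence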
#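 With Hepes-Na pH 7.6 buffer containing 10 mM MgCl2, Sfp (15 nM) modified BHQ-2-YbbR (12.5 uM) using rhodamine-CoA (5 uM). Two reads 30 minutes apart at 525/598 nm yielded each well's rate.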
# Tau FP inhib: inhibitors of human tau fibril formation; AID 1468; P10636; K18 P301L tau heparin fibrillization, Alexa594 FP, 6 h; Potency, µM (doses to about 57.7 µM), hits mostly inhibitors; hit rate 0.39% among 280,000; further: nearly all actives have a fitted effect of over 55% in size
#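 Human tau K18 […] P301L fragment, 15 uM unlabeled plus 0.24 uM Alexa 594-labeled tau (final), with compound and 20 uM heparin in 100 mM sodium acetate pH 7; 6 hr at 37 C, then Alexa 594 FP read.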
# A number is an active result; - = inactive; ? = inconclusive; . = not tested or not shown; ! = not active in a repeat; [ ] = another dose, or the depositor's remark. An excerpt weighted towards active compounds, which were near 5.2% of everything screened. Unless noted, the call rests on the fitted dose curve; in most records, active means well fitted curve in the direction sought with a large enough effect; inconclusive means small, poorly fitted or top-dose-only effect, or another doubt; inactive means no such curve, though single readings can be large; an effect the other way counts as inactive or inconclusive.
SMILES,FBPA coupling cs,Tau fluor cs,Tau fibril ThT,Sfp PPTase inh,Tau FP inhib
CC[n+]1c(/C=C(\C)SC)sc2ccccc21,-,-,-,79µM,-
Cc1ccc(C)n1-c1sccc1C(=O)O,-,-,32µM,50µM,?
Cc1ccc(/C=N/n2c(C)n[nH]c2=S)o1,-,-,-,-,-
NC(=O)CSc1nnc(Cc2csc(Nc3ccccc3)n2)n1Cc1ccccc1,-,-,-,20µM,-
N=c1n(Cc2ccc(Cl)cc2)c2ccccc2n1CC(O)COc1ccccc1 (stereo unspecified),-,-,-,-,-
O=C(O)/C=C/c1ccc2noc(-c3ccccc3)c2c1,-,-,-,50µM,-
Cc1ccc(NC(=O)Cn2c(=O)n(CCCCC(=O)NCCc3ccccc3)c(=O)c3ccccc32)cc1,.,-,-,.,?
Cc1cnc(CNc2nc(-c3ccc(N(C)C)cc3)nc3ccccc23)cn1,-,?,?,-,-
Cc1ccc(S(=O)(=O)NN/C(=N/S(=O)(=O)c2ccccc2)c2ccccc2)cc1,-,-,-,-,-
CC(=O)Nc1cccc(-c2csc(NCc3ccccc3)n2)c1,-,?,?,40µM,-
COc1ccc(C2CC(c3c(-c4ccccc4)c4cc(Cl)ccc4[nH]c3=O)=NN2S(C)(=O)=O)cc1 (stereo unspecified),-,-,-,-,?
CC(C)CC(=O)Nc1nnc(S(=O)(=O)N2CCc3ccccc32)s1,-,?,2.2µM,-,-
C/C(=N/Nc1ncc(C(F)(F)F)cc1Cl)c1ccncc1,-,-,-,56.2µM,-
CC(Sc1nc(=O)cc(N)n1CCc1ccccc1)C(=O)Nc1ccccc1C#N (stereo unspecified),.,-,-,.,-
C=CCOC(=O)C(=O)/C=C/c1coc2ccccc2c1=O,-,-,-,44.7µM,?
COc1ccc(NC(=O)c2ccco2)cc1N,-40.6,-,-,-,-
CC(=O)c1cc2c(cc1NC(=O)CCn1cccc1)OCO2,-,-,-,50µM,-
COc1ccc(N)c2c1C(=O)c1ccccc1C2=O,-,-,15.8µM,-,?
COc1ccc(S(=O)(=O)NNC(N)=S)cc1,-,-,-,28µM,-
COc1cc(C2Nc3cccc4cccc(c34)N2)ccc1O,-,.,.,45µM,.
CCCC(=O)NCCc1c2n(c3ccc(OC)cc13)CCCc1ccccc1-2,.,-,-,.,-
CC(C)(C)OC(=O)N/N=C/c1cccn1-c1ccc([N+](=O)[O-])cc1,-,-,-,-,-
COc1ccc(Nc2nc(-c3ccc(OC)cc3)c(CCC(=O)O)s2)cc1,-,-,?,-,-
COc1cccc(CNC(=O)c2nnc(Cc3ccc(Cl)cc3)o2)c1,.,-,-,.,-
O=C(NCc1cccc(Br)c1)c1ccc(-n2cnc3cccnc32)cc1,.,-,-,.,-
SMILES,FBPA coupling cs,Tau fluor cs,Tau fibril ThT,Sfp PPTase inh,Tau FP inhib
O=C1/C(=C\c2cccs2)N=C(c2cccs2)N1Nc1ccccc1,-,?,10µM,-,-
N#Cc1cc2c(N)c(C(=O)Nc3ccccc3)sc2nc1N,-,?,7.9µM,-,-
Cc1ccc(C)c(NC(=O)Nc2ccc3c(c2)OCO3)c1,.,.,.,-,.
O=C(Nc1ccc(Br)cc1)C(Cc1ccccc1)NS(=O)(=O)c1cccc2nsnc12 (stereo unspecified),.,-,-,.,-
c1ccc(CC2CCN(C3=Nc4cccc5cccc3c45)CC2)cc1,-,-,?,?,-
O=C(Cc1cccs1)Nc1c(C(=O)Nc2ccc(F)cc2)oc2ccccc12,.,?,-,.,-
O=S(=O)(NCc1ccc(Cl)cc1)c1ccc2[nH]c3c(c2c1)CCCC3,.,12.6µM[quencher],-,.,-
c1ccc(-c2nc3nonc3nc2-c2ccccc2)cc1,-36.6,-,-,-,-
O=C1C(Cl)=C(N2CCOCC2)C(=O)N1c1cccc(Cl)c1,-,?,13µM,-,28µM
Nc1cc(-c2ccc(Br)cc2)nn1S(=O)(=O)c1cccc2nsnc12,-,13µM[quencher],?,-,-
CC(c1ccccc1)C1CC(=O)N(CC(=O)O)C1=O (stereo unspecified),-,-,-,-,-
O=C(NCc1ccccc1)C(=O)NCC(c1ccco1)S(=O)(=O)c1ccccc1 (stereo unspecified),.,-,-,.,-
COc1ccc2c(c1)C(=O)[C@H](OC(=O)NCc1ccc3c(c1)OCO3)[C@@H](c1ccc(OC)c(Br)c1)O2,-,-,-,-,-
CCOc1cc(/C=C2\N=C(SC)SC2=O)cc([N+](=O)[O-])c1OC(C)=O,-,?,3.5µM,?,-
CCNC(=S)NS(=O)(=O)c1ccc(Cl)cc1,-,-,-,-,-
Cn1cccc1C(=O)N1CCC2(CCN(C(=O)Nc3cccc(F)c3)CC2)CC1,-,.,.,-,.
CCN(CC)CCNC(=O)CCn1c(=S)[nH]c2cc3c(cc2c1=O)OCO3,-,-,-,-,-
CCn1c(O)c(C=Nc2ccccc2)n(-c2ccccc2)c1=S,-,-,-,79µM,-
O=C(O)CCCn1cc(NC(=O)c2cc(F)c(F)cc2Cl)cn1,-34.4,-,-,-,-
CCCc1nc2nc(C)c(NS(=O)(=O)c3ccc(C)c(C)c3)c(=O)n2[nH]1,.,-,-,.,-
Cc1ccccc1N(C)C(=O)c1noc2c1COc1ccccc1-2,.,-,-,.,-
CCCCCCC#Cc1cc(OC)c(OC)cc1C(N1CC(C)c2ccccc21)N1CC(C)c2ccccc21 (stereo unspecified),-,-[11.6 µM],-[11.5 µM],-,-[11.6 µM]
CCc1nn(CC(=O)NCCCN(CC(C)C)CC(C)C)c(=O)c2cc3sc(C)cc3n12,.,-,-,.,-
O=C(Nc1ccc(Br)cc1)c1ccc(F)c(S(=O)(=O)N2CCc3ccccc32)c1,.,?,-,.,?
O=C(c1ccccc1Cl)N1CCCC(c2nc3c(nnn3Cc3ccc(F)cc3F)c(=O)[nH]2)C1 (stereo unspecified),.,-,?,.,-
CCCc1cc(=O)oc2c(C)c3c(cc12)CN(CCc1ccc(Cl)cc1)CO3,.,?,?,.,-
Cc1ccc(/C=C/C(=O)NCC2COc3ccccc3O2)o1 (stereo unspecified),-,-,?,6.3µM,-
C=CC1=C2C=C(C3CC3)N(Cc3ccc4c(c3)OCO4)C=C2C(=O)C(C)(OC(=O)c2ccco2)C1=O (stereo unspecified),-,-[11.6 µM],?,-,-[11.6 µM]
OCCOCCN1CCN(C2=Nc3ccccc3Sc3ccccc32)CC1,-,-,-,50µM!,-

# High-throughput results: PubChem BioAssay, National Center for Advancing Translational Sciences (NCATS)
